Rows were chosen to be rich in hits. Some 0.82% of all compounds tested hit in one or more screens of this group.
eLon inh – inhibitors of E. coli Lon protease, primary screen, biochemical, fluorescence polarization | actives 0.42% (n = 360,000) | inhibition, % at 7.94 µM | P0A9M0 | purified E. coli Lon protease; in the data active = inhibition above about 13%, passing the limit was not always enough;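 also: 0% = enzyme with probe and DMSO and 100% = no enzyme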
LANA DNA inh – inhibitors of KSHV C-LANA binding to DNA, primary screen, biochemical, fluorescence polarization, FAM-LBS DNA, MBP-C-LANA, single point; inhibition, % at 9 µM; Kaposi's sarcoma herpesvirus LANA C-terminal domain (residues 932-1162) DNA binding; actives 0.078% (n = 340,000);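 active = highest replicate inhibition at or above 60% at 9 µM, even if other replicates fall short; inactive = all replicates below 60% inhibition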;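 also: 0% = neutral control wells and 100% = 4 µM acridine orange control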
cardiac RTF act – cardiac RTF calcium sensitivity activators, primary screen, biochemical, IANBD-TnC fluorescence, EC20 calcium | AID 493008, 2010 | IANBD-labeled TnC RTF fluorescence at EC20 calcium; 0% EC20 calcium, 100% full calcium | activation, % at 7.2 µM | Troponin I, cardiac muscle (Homo sapiens) + Troponin T, cardiac muscle (Homo sapiens) + … | actives 0.24% (n = 340,000);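 active = activation above the mean over all tested compounds plus 3 SD, cut at about 30% in these data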;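 also: rise in fluorescence read as greater calcium sensitivity of cardiac thin filaments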
RTF Ca sens inh – cardiac RTF calcium sensitivity inhibitors, primary screen, biochemical, IANBD-TnC fluorescence, EC70 calcium; Troponin I, cardiac muscle (Homo sapiens) + Troponin T, cardiac muscle (Homo sapiens) + …; IANBD-labeled cardiac RTF, Ca2+ fluorescence; inhibition, % at 7.15 µM; actives 0.12% (n = 340,000); AID 493244, 2011;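 active = inhibition above the mean inhibition of all tested compounds plus 3 SD, cut at about 17% in these data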;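 also: assay run at fixed EC70 calcium of 1.6 mM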
Keap1-Nrf2 PPI – Keap1-Nrf2 protein-protein interaction inhibitors, primary screen, biochemical, fluorescence polarization, single point; Keap1 Kelch-Nrf2 peptide fluorescence polarization, 1536-well; inhibition, % at 9.4 µM; actives 0.15% (n = 340,000); in the data active = inhibition above about 12%;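 also: human Keap1 Kelch domain with fluorescein labeled Nrf2 9mer peptide probe; 0% = neutral control wells and 100% = peptide positive control; higher means more block of Keap1 binding to Nrf2 peptide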
* marks the source's active call; other numbers are inactive results; i = inactive; nt = not tested or not shown; + = active, no number.

SMILES	eLon inh	LANA DNA inh	cardiac RTF act	RTF Ca sens inh	Keap1-Nrf2 PPI
CCC(c1nnnn1-c1ccc2c(c1)OCCO2)N1CCN(c2cc(C)ccc2C)CC1 (stereo not given)	-5.8	nt	nt	nt	nt
CC1(C(=O)NS(=O)(=O)c2cccs2)CCN1C(=O)CC1CC1 (stereo not given)	9.9	nt	nt	nt	nt
CCCCn1c(N)c(N(CCOC)C(=O)c2oc3c(Cl)cccc3c2C)c(=O)[nH]c1=O	3.0	nt	nt	nt	nt
COc1ccc(Cl)cc1-c1cc(C(=O)Nc2ccc(C)c(NS(C)(=O)=O)c2)[nH]n1	-1.8	nt	nt	nt	nt
CCN(CC)c1ccc(C=C2C(=O)OC3(CCCCC3)OC2=O)cc1	-6.6	-1.4	6.7	-6.4	-12.3
COc1ccc(N=Nc2ccc(N)nc2N)cc1	-13.1	0.0	-5.7	-0.4	-2.8
CCC(c1nnnn1-c1c(C)cccc1C)N1CCCN(Cc2ccc(F)cc2)CC1 (stereo not given)	3.1	nt	nt	nt	nt
CCOc1cc2c(c3c1C(c1ccccc1)N(S(=O)(=O)c1ccc(C)cc1)C3)C(=O)C=CC2=O (stereo not given)	-3.5	nt	nt	nt	nt
CCOC(=O)c1c(C)oc2c1c(C(c1ccccc1)N1CCOCC1)c(O)c1ccccc12 (stereo not given)	4.8	2.2	-0.5	-1.9	-1.0
C=C(C)C(=O)Nc1cccc(C2=NOC3(C2)C[C@@H](C(N)=O)N(C(=O)C2(C)CC2)C3)c1 (stereo not given in full)	-2.7	105.2*	2.8	-4.2	-0.8
CSc1ccc(OC2(C)CCN(Cc3ccc(OC(F)(F)F)cc3)C2)cc1 (stereo not given)	-3.5	nt	nt	nt	nt
CC1(C(=O)Nc2ccc3c(c2)OCCO3)CCN1C(=O)c1ccco1 (stereo not given)	12.7	nt	nt	nt	nt
COc1cc(C(=O)Nc2ccc(Cl)c(C(F)(F)F)c2)cc(OC)c1OC	-14.3	1.8	33.5*	0.2	-1.9
O=C(O)c1ccccc1NS(=O)(=O)c1ccc(N/N=C/c2ccc(O)c(O)c2)c([N+](=O)[O-])c1	-5.7	80.2*	-10.2	3.5	7.9
O=C(NCCOC(=O)c1ccc(C(=O)OCCNC(=O)c2cccnc2)s1)c1cccnc1	1.4	0.3	-0.9	-1.8	-4.2
Oc1[nH]c2ccccc2c1N=Nc1c(F)c(F)c(Cl)c(F)c1F	-4.2	0.6	5.0	-5.6	-0.7
CN(C)c1ccc2c(c1)OC(N)=C(C#N)C2c1cccc(F)c1 (stereo not given)	-231.8	-0.1	72.8*	-121.0	-28.5
O=C1/C(=C/c2ccco2)SC(=S)N1c1cccnc1	4.2	72.1*	-10.8	9.0	3.1
CC1=CC2=C(OC1N(C)C)c1cccc3cccc(c13)C2=O (stereo not given)	64.1*	3.4	6.6	-16.7	0.9
CCN(CCCNC(=O)C1c2ccccc2C(=O)N(CCOC)C1c1ccc(F)cc1)Cc1ccccc1 (stereo not given)	8.4	83.2*	0.8	-8.6	3.1
NC(=NCCc1c[nH]c2ccccc12)NC(=O)c1ccc(Cl)cc1	7.7	81.1*	5.0	-2.9	2.8
NC(Cc1ccc(Cl)cc1)c1csc(NC(=O)NCC2CCCCC2)n1 (stereo not given)	-2.6	nt	nt	nt	nt
CCN(CC)c1ccc2c(c1)OC(N)=C(C#N)C2c1cccnc1 (stereo not given)	-391.1	1.5	157.5*	-197.1	-75.6
Cc1ccc2[nH]c(C)c(/C=C/c3cc[n+](C)cc3)c2c1	i	-52.8	154.1*	-159.2	-188.0
O=C(OCC(=O)N1CCN(S(=O)(=O)c2ccccc2)CC1)C1CCC1	-5.0	-0.1	6.7	0.5	-0.5
SMILES	eLon inh	LANA DNA inh	cardiac RTF act	RTF Ca sens inh	Keap1-Nrf2 PPI
Cc1ccc(N(CC(=O)N2CCCC2)S(C)(=O)=O)cc1C	12.7	-1.3	8.4	-6.3	-0.3
CC(C)CC(=O)Nc1nnc(CSCc2ccc(F)cc2)s1	4.4	74.9*	8.8	-5.3	-1.8
CC1CCN(c2ccc3c(c2)S(=O)(=O)c2cccc(C(=O)NCc4cccc(F)c4)c2C3=O)CC1	-85.9	3.0	164.4*	-98.5	2.4
O=C1OC(Nc2ncccn2)c2ccccc21 (stereo not given)	-0.7	-0.1	-1.6	0.2	-1.9
C=CCn1c(=O)/c(=C/c2cc(OC)c(OC)c(OC)c2)s/c1=C(/C#N)c1nc2ccccc2n1C	0.8	28.6	36.7*	0.7	29.9*
COc1ccc(C2c3ccc(O)cc3Oc3ncn(Cc4ccccc4)c(=N)c32)cc1OC (stereo not given)	-59.9	9.5	44.4*	-59.6	-1.7
CCOC(=O)C(=O)Cc1cccnn1	10.4	72.0*	-1.3	-9.2	2.4
CC1=C(C(=O)N(C(C)C)C(C)C)CC(CC(=O)NC2CC2)C(=O)N1CCCN1CCCC1=O (stereo not given)	3.5	nt	nt	nt	nt
